Bioassay records as filed in PubChem BioAssay.
Pf Dd2 inh: qHTS Primary assay for Inhibitors of Plasmodium falciparum Dd2 growth in vitro | P. falciparum Dd2 growth, SYBR Green, 72 h | Potency, µM (doses to about 28.9 µM), inactives show top-dose activity, negative = inhibition, hits mostly inhibitors | 120,000 compounds, 4.3% hits | AID 1347417, 2020; active = well fitted inhibition curve with a large enough effect;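 also: plate controls were DMSO vehicle for no effect and reference drug for full effect; nearly all actives have a fitted effect of over 65% in size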
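Readout: SYBR Green fluorescence, 485 nm excitation, 535 nm emission, after ~16 h lysis at 37C. Before that, Dd2-infected red cells (2.5% hematocrit) grew 72 h with compound, 29 uM top final concentration.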
Active calls of the source: *; i = inactive; [ ] = remark or other dose. Many of the other results were omitted from the sample, so hits are more common in it than they were. Potency is read from the fitted curve at half-maximal effect.

SMILES	Pf Dd2 inh
Cc1ccccc1-c1nccc2c(=O)cc(C3=CCOCC3)oc12	10µM*
N#Cc1cccc(C(=O)N2C[C@@H](Oc3cccnc3)C[C@H]2C(=O)N2CCOCC2)c1	20.6%
COCCNC(=O)[C@@H]1C[C@H](Oc2cccnc2)CN1C(=O)C1(C)CCCCC1	-4.0%
COc1ccc2nc(C[C@@H]3C[C@@H](C(C)C)[C@H](CNCc4ccccc4)C=C3C)[nH]c2c1	-15.1%[44.1 µM]
COc1cccc(-n2c(=O)c3c4c(sc3n(Cc3ccc(F)cc3Cl)c2=O)CCCC4)c1	12.7%
Cc1cc(NC(=O)N2CC=C(c3c[nH]c4ccccc34)CC2)ccc1Br	-2.7%
COc1ccc(-c2noc([C@@H]3C[C@H](NC(=O)COCC(=O)O)CN3C)n2)cc1	-17.7%[44.1 µM]
Cc1ccc(N2Cc3c(ncnc3N3CCN(C)CC3)N(C)CC2=O)cc1	-22.9%
COc1ccc(CN2CCc3nc(N(C)C)[nH]c(=O)c3CC2)c(OC)c1OC	i[5.79 µM]
CCCS(=O)(=O)N1CCC2(CC1)C(OC)CN2c1cccc(F)c1 (stereo not given)	i
CCCN(CCC)CCCNC(=O)c1cn(CC)c2ccc(S(=O)(=O)N3CCc4ccccc4C3)cc2c1=O	-17.8%
NC(=O)CCNC(=O)[C@@]1(O)C[C@@H](O)[C@H](O)[C@@H](NC(=O)c2ccc(F)c(Cl)c2)C1	17.6%[44.1 µM]
CC(C)[C@@H](N)C(=O)N1CCC(n2nccc2NC(=O)c2ccccc2)CC1	-2.8%
Cc1ccc(-c2cn3c(n2)sc2cc(C(=O)NCCC4=CCCCC4)ccc23)cc1	1.5%
COc1cncc(Nc2cnc3ccc(-c4ccccc4OC)nn23)c1	2.51µM*
Cc1cccc(N(C)c2nc3ccccc3c3nnc(C)n23)c1	0.447µM*
CCN1CC(CN(C)C(=O)c2cc(Cn3c(C)nc4ccccc43)[nH]n2)CC1=O (stereo not given)	-1.3%
CCN(Cc1cc(C)[nH]n1)CC1CCCN(CCc2cccc(OC)c2)C1 (stereo not given)	-17.1%
CCc1ccccc1CN1CCCC12Cc1ccccc1CNC2=O (stereo not given)	8.91µM*
C[C@H]1[C@@H]2[C@@H](O)C([C@H](C)C(=O)NCCN3CCOCC3)CC[C@@]2(C)CC[C@@H]1NC(=O)CC(C)(C)C (stereo not given in full)	-2.0%
CCC(CC)C(=O)NC[C@@H]1C=C(C)[C@H](Cc2nc3ccc(C)cc3[nH]2)C[C@H]1C(C)C	-11.8%[44.1 µM]
O=C(Cn1cccc1-c1nc(-c2ccc3c(c2)OCO3)no1)Nc1ccc(Cl)cc1	2µM*
Cc1ccc(C)c(NC(=O)N2C[C@@H](F)C[C@H]2C(=O)N2CCc3ccccc3C2)c1	19.3%
CC1=NOC2(CCN(Cc3ccccn3)CC2)C1	i
CN(C)[C@@H]1CN(C2CCCCC2)CC[C@@H]1CO	i
SMILES	Pf Dd2 inh
Cc1nncn1C1CCN(S(=O)(=O)c2cc(F)cc(F)c2)CC1	-1.2%
Cc1ccn2c(NC(=O)c3cccc(Cl)c3)c(-c3ccccc3)nc2c1	-18.8%
Cc1ccccc1CSc1ncc(Cl)c(C(=O)NCc2ccccc2)n1	4.9%
Cc1cnc(C2CCOCC2)n1C1CCN(C(=O)Nc2ccc3c(c2)OCCO3)CC1	7.94µM*
COc1ccccc1N=c1scc(-c2ccc(S(=O)(=O)N3CCCC3)cc2)n1C	10µM*
CC1=C(C(N)=O)C(c2ccc(F)cc2)n2nc(-c3ccc(N(C)C)cc3)nc2N1 (stereo not given)	10µM*
Cc1cnccc1NCCn1ccnc1-c1cc2n(n1)CCCNC2	10.3%
O=C(CCn1cccn1)NC1CCCc2nc(-c3ccccc3)ncc21 (stereo not given)	-13.5%
CCn1ncc(N2CCCC(CC(=O)NCc3ccc(Cl)cc3)C2)cc1=O (stereo not given)	i
COc1ccccc1OC1(C(=O)O)CCN(C(=O)c2ccoc2C)CC1	-9.1%
CC(C)c1nc2c(c(-c3ccc(Cl)cc3)n1)CCN(CC1CC1)CC2	-18.0%
COCCCNC(=O)N1CC[C@H]2C(=O)NCCCCCCN(Cc3ccncc3)[C@@H]2C1	-19.1%
O=C(O)C1CCc2nc(N3CCN(C(=O)C4CCC4)CC3)sc2C1 (stereo not given)	-19.8%
Cc1ccc(NC(=O)CN2C(=O)CCSc3ccc(S(=O)(=O)N4CCCC4)cc32)cc1C	12.7%
CCS(=O)(=O)N1CCC(Nc2cccnc2)C1 (stereo not given)	17.1%[5.79 µM]
Cc1noc(C)c1C(=O)N1Cc2ccccc2CC2(CCN(CC3CCNCC3)CC2)C1	16.9%
O=S(=O)(c1cccnc1)N1CC(c2noc(C3CCCN3CC3CC3)n2)C1 (stereo not given)	6.31µM*
Cn1ccnc1CN1CCN(CC2(O)CNCCOC2)CC1 (stereo not given)	24.4%
CCO[C@H]1CN(C(=O)CCSCc2ccc(F)cc2)C[C@@H]1O	-7.9%
CC1(c2ccccc2)N(Cc2ccccc2F)C(=O)OC12CCN(C(=O)Cc1ccc(O)cc1)CC2 (stereo not given)	-5.8%
CC(C)CCN1C(=O)CC[C@]2(C(=O)NCCc3cccnc3)CCCC[C@@H]12	i
Cc1ccc(-c2ncc(C(=O)O)c(-c3ccncc3)n2)cc1	-19.2%
COc1cc(NC(=O)CSc2nc(-c3ccc(C(C)C)cc3)no2)cc(OC)c1	0.708µM*
Cn1ccc(CN2CCn3c(nn(-c4ccc(F)cc4F)c3=O)C2)c1	8.91µM*
CC(C)CCN1CCC(N2CCN(S(=O)(=O)c3ccc4c(c3)CCC4)CC2)C1=O (stereo not given)	7.08µM*
SMILES	Pf Dd2 inh
Cc1cc(C)c(S(=O)(=O)N2CC(c3nc(-c4ccncc4)no3)C2)cc1C	-21.1%
O=C(NCc1cc(-c2ccccc2)n[nH]1)[C@H]1CCC[C@H](O)C1	-2.6%
O=C(NC1CCCCC1)c1ccc2c(c1)sc1nc(-c3ccccc3)cn12	i
CC(=O)Nc1ccc(CN2C(=O)OC3(CCN(Cc4ccc(C(C)C)cc4)CC3)C2(C)c2ccccc2)cc1 (stereo not given)	-13.7%
O=C(c1ccc(F)cc1)N1CCC(c2n[nH]c(=O)n2-c2ccccc2)CC1	18.8%
Cc1ccc(NC(=O)c2ccc3c(c2)N(C)C2CCCN2C3=O)cc1F (stereo not given)	i
CCc1noc(-c2cn(C3CCN(C(=O)c4cccs4)CC3)nn2)n1	i
COc1ccc(NC(=O)CSc2cn(CC(=O)N3CCOCC3)c3ccccc23)cc1OC	13.0%
COc1ccc(-c2nc(-c3ccccc3)nc3c2CN(C(=O)C2CC2)CC3)cc1	11.2µM*
CCOC(=O)c1c(S(=O)(=O)N2CCCC(C(=O)Nc3ncccc3C)C2)c(C)n(C)c1C (stereo not given)	i
C[S+](=O)([O-])c1ccc(-c2nc(C(=O)N3CCOCC3)n3ccccc23)cc1	18.4%
O=C1c2[nH]nc(-c3ccccc3)c2C(c2ccccc2)N1c1cccc(C(F)(F)F)c1 (stereo not given)	i
COc1ccc(F)cc1-c1ccccc1CN	10µM*
COc1ccc(NCc2cc3cc4c(cc3n(CC(=O)Nc3cc(C)cc(C)c3)c2=O)OCO4)cc1	-5.9%
CCn1cc(C(=O)NCCCN(CC(C)C)CC(C)C)c(=O)c2cc(S(=O)(=O)N3CCc4ccccc4C3)ccc21	2.2%
